# Assay results: PubChem BioAssay (Tox21)
# Values joined by “and” are separate entries in the source; they are usually repeats but may differ in a detail not shown here. Equal entries are not always repeated. Results filed as inconclusive are left out. Where a call stands in place of a potency, no number is given. Some compounds were tested as several samples or in several runs, with calls that do not always agree. Active and inactive are the calls of the source. Unless noted, the call rests on the fitted dose curve; in most records, active means well fitted curve in the direction sought with a large enough effect in the repeat runs; inconclusive means weak or mixed curves; inactive means no such curve, though single readings can be large; an effect the other way counts as inactive or inconclusive.
# What was measured:
# [1] = qHTS assay to identify small molecule agonists of the constitutive androstane receptor (CAR) signaling pathway - cell viability counter screen (AID 1224836); further: nearly all actives have a fitted effect of over 45% in size; further: potency means the concentration at half of the fitted maximal effect; on viability change, negative = cytotoxic: series mostly up to about 92 µM
# Outline: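 23 h treatment, 37 C, 5% CO2. Cell line: HepG2 stably expressing hCAR with a CYP2B6-2.2kb construct. Co-treatment: PK11195, 0.75 uM final. Read-out: CellTiter-Fluor fluorescence intensity.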
# [2] = qHTS assay to identify small molecule antagonists of the constitutive androstane receptor (CAR) signaling pathway - cell viability counter screen (AID 1224837); further: nearly all actives have a fitted effect of over 45% in size; further: potency means the concentration at half of the fitted maximal effect; on activity change, negative = cytotoxicity: series mostly up to about 92 µM
# Outline: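 Using CellTiter-Fluor, viability is scored in HepG2 cells stably carrying hCAR and a 2.2kb CYP2B6 reporter after 23 hr compound exposure across 15 concentrations, with CITCO present at 50 nM.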
# [3] = molecular target: Nuclear receptor subfamily 1 group I member 3 (Homo sapiens) (UniProt Q14994); assay: qHTS assay to identify small molecule antagonists of the constitutive androstane receptor (CAR) signaling pathway (AID 1224838);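 further: HepG2 cells stably expressing hCAR with CYP2B6 luciferase reporter stimulated by CITCO; nearly all actives have a fitted effect of over 40% in size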; further: potency means the concentration at half of the fitted maximal effect
# Sequence of Nuclear receptor subfamily 1 group I member 3 (Homo sapiens) (Q14994 whole entry, looked up): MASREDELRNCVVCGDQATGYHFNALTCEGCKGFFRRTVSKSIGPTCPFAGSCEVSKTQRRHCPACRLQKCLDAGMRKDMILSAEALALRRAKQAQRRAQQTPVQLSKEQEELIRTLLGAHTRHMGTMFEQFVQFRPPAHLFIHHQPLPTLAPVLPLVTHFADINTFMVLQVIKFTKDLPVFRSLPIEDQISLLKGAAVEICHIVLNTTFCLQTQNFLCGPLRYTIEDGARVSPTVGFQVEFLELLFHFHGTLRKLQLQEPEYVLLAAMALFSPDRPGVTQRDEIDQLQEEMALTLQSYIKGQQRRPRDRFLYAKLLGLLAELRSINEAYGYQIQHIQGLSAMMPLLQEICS
# Outline: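 Reporter luminescence was quantified after 24 h exposure of hCAR/CYP2B6-2.2kb double-stable HepG2 cells to compounds at 15 concentrations in the presence of 50 nM CITCO final.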
# [4] = molecular target: Nuclear receptor subfamily 1 group I member 3 (Homo sapiens) (UniProt Q14994); assay: qHTS assay to identify small molecule agonists of the constitutive androstane receptor (CAR) signaling pathway (AID 1224839); further: nearly all actives have a fitted effect of over 15% in size; further: potency means the concentration at half of the fitted maximal effect;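 on activation: HepG2 cells stably carrying human CAR and a CYP2B6 luciferase reporter; series mostly up to about 92 µM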
# Outline: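 Compounds tested at 15 concentrations on HepG2 cells stably harbouring hCAR and CYP2B6-2.2kb reporter constructs, co-treated with PK11195 (0.75 uM final), 24 h at 37 C; luminescent reporter signal quantified.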
# [5] = qHTS assay to identify small molecule antagonists of the estrogen related receptor signaling pathway with the pleiotropic PPARgamma coactivator (PGC) from Tox21 10K library - cell viability counter screen (AID 1224840; active means well fitted cell-killing curve with a large enough effect in the repeat runs, not every such curve was filed as active; further: nearly all actives have a fitted effect of over 40% in size; further: potency means the concentration at half of the fitted maximal effect)
# Outline: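 Here the PGC/ERR cells serve as a cytotoxicity control: they are exposed to compounds for 17.5 hours at 37 C, and live-cell signal is quantified using CellTiter-Fluor fluorescence.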
# [6] = qHTS assay to identify small molecule antagonists of the estrogen related receptor signaling pathway with the pleiotropic PPARgamma coactivator (PGC) from Tox21 10K library (AID 1224841; call rule not given here; further: actives are mostly falling curves and most rising ones were filed inactive; nearly all actives have a fitted effect of over 50% in size; further: potency means the concentration at half of the fitted maximal effect; on activity, negative = inhibition: series mostly up to about 92 µM)
# Outline: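 Each well held 2,000 PGC/ERR cells, pre-incubated six hours (37 C, 5% CO2). Test substances in DMSO were added by pin tool and left for 18 h at 37 C before luciferase detection by One-Glo.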
# [7] = qHTS assay to identify small molecule agonists of the estrogen related receptor signaling pathway with the pleiotropic PPARgamma coactivator (PGC) from Tox21 10K library (AID 1224842); further: nearly all actives have a fitted effect of over 15% in size
# Outline: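 Luminescence from One-Glo (30 min, room temperature) measured after PGC/ERR cells had 18 h at 37 C with pinned compound (23 nL in DMSO). Cells had been seeded at 2,000 per well and pre-incubated 6 h.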
# [8] = qHTS assay to identify small molecule agonists of the hypoxia (HIF-1) signaling pathway - cell viability counter screen (AID 1224844; calls by dose curve; further: nearly all actives have a fitted effect of over 50% in size; further: potency means the concentration at half of the fitted maximal effect)
# Outline: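 Multiplexed with the HRE beta-lactamase assay, this viability read used CellTiter-Glo luminescence (30 min, RT) on HRE-bla ME-180 cells treated 17 hrs with compounds in 0.5% dialyzed FBS medium.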
# [9] = molecular target: Luciferin 4-monooxygenase (Photinus pyralis) (UniProt P08659); assay: qHTS assay to identify small molecule inhibitors of firefly luciferase (AID 1224835); further: nearly all actives have a fitted effect of over 25% in size; further: potency means the concentration at half of the fitted maximal effect
# Sequence of Luciferin 4-monooxygenase (Photinus pyralis) (P08659 whole entry, looked up): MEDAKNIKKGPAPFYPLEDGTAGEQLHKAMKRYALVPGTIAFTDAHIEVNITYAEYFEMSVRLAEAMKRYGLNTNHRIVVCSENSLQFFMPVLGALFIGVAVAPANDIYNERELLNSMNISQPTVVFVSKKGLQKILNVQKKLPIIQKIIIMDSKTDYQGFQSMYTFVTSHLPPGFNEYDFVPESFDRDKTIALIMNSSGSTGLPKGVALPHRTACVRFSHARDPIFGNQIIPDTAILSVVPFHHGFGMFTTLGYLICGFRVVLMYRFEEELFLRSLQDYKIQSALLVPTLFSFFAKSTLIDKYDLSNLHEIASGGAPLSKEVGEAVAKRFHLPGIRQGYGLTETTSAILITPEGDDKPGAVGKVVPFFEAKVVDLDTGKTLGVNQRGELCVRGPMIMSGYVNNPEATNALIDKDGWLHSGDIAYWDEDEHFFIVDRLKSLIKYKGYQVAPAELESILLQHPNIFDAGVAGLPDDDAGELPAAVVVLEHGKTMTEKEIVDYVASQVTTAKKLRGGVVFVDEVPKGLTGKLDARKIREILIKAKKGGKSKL
# Outline: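 Inhibition of purified Photinus luciferase is measured by luminescence. Substrate levels (D-luciferin, ATP) sit at their KM values. Each compound is tested in a concentration series.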
# [10] = molecular target: Thyrotropin receptor (Homo sapiens) (UniProt P16473); assay: qHTS assay to identify small molecule agonists of the thyroid stimulating hormone receptor (TSHR) signaling pathway (AID 1224843; calls by dose curve; further: nearly all actives have a fitted effect of over 45% in size)
# Sequence of Thyrotropin receptor (Homo sapiens) (P16473 whole entry, looked up): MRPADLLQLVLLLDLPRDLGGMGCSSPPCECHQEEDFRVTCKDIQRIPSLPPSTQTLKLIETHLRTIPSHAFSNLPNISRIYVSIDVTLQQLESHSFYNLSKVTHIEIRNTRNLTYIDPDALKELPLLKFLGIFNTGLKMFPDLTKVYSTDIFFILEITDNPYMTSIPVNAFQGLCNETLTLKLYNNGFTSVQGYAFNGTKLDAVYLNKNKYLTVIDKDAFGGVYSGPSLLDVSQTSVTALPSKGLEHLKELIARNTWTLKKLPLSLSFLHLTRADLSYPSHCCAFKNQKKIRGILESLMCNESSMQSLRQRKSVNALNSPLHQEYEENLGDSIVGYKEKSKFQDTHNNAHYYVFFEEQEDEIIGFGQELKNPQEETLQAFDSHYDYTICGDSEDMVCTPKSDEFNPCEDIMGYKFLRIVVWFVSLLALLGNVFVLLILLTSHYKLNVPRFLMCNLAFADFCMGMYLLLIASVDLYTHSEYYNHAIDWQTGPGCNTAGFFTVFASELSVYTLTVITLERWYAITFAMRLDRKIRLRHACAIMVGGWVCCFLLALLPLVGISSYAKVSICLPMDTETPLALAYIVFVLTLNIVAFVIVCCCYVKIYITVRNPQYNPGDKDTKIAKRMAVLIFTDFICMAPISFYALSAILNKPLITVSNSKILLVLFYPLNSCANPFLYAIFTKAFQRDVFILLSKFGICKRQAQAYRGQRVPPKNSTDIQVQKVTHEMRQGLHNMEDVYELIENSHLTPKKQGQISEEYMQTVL
# Outline: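 HEK293 cells stably bearing the thyrotropin receptor were plated at 800 cells/well and challenged with compound (30 min, RT). Accumulated cAMP was quantified via cAMP-d2 competing for cryptate-tagged antibody.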
smiles,measurement,setting,value
CCCCC/C=C/CC1CC(=O)OC1=O (centres undefined),Potency,[1],inactive
same,Potency,[2],inactive
same,Potency,[3],inactive
same,Potency,[4],inactive
same,Potency,[5],inactive
same,Potency,[6],inactive
same,Potency,[7],inactive
same,Potency,[8],inactive
CCCCCCCCCCCC[N+](C)(C)C,Potency,[9],inactive
same,Potency,[3],inactive
same,Potency,[4],inactive
same,Potency,[8],inactive
CC1=CC(=O)c2ccccc2C1=O,Potency,[9],inactive
same,Potency,[3],30.6 µM (active)
same,Potency,[4],inactive
same,Potency,[5],inactive
same,Potency,[6],30.6 µM (active)
same,Potency,[7],inactive
same,Potency,[8],21.9 µM (active) and inactive
O=C(Nc1ccccc1SSc1ccccc1NC(=O)c1ccccc1)c1ccccc1,Potency,[9],5.05 µM (active) and 2.52 µM (active)
same,Potency,[2],19.4 µM (active) and 24.3 µM (active)
same,Potency,[3],21.8 µM (active) and 30.6 µM (active)
same,Potency,[5],30.8 µM (active) and 48.6 µM (active)
same,Potency,[6],27.4 µM (active) and 27.3 µM (active)
same,Potency,[7],inactive
same,Potency,[10],inactive
same,Potency,[8],15.6 µM (active) and 21.9 µM (active)
Cc1cccc2n[nH]nc12,Potency,[1],inactive
same,Potency,[2],inactive
same,Potency,[3],inactive
same,Potency,[4],inactive
same,Potency,[5],inactive
same,Potency,[6],inactive
same,Potency,[7],inactive
same,Potency,[10],inactive
same,Potency,[8],inactive
c1ccc2cc3c(ccc4ccccc43)cc2c1,Potency,[1],inactive
same,Potency,[2],inactive
same,Potency,[3],inactive
same,Potency,[4],30.7 µM (active) and 27.3 µM (active)
same,Potency,[5],inactive
same,Potency,[10],inactive
same,Potency,[8],inactive
Cc1scc2c1N(C(=O)CN1CCN(C)CC1)c1ccccc1NC2=O,Potency,[9],inactive
same,Potency,[2],inactive
same,Potency,[5],inactive
same,Potency,[8],inactive
CC(=O)CC(=O)Nc1ccc2[nH]c(=O)[nH]c2c1,Potency,[9],inactive
same,Potency,[2],inactive
same,Potency,[3],inactive
same,Potency,[5],inactive
same,Potency,[6],inactive
same,Potency,[7],inactive
same,Potency,[10],inactive
same,Potency,[8],inactive
Nc1cc(S(=O)(=O)O)cc2cc(S(=O)(=O)O)cc(O)c12,Potency,[9],31.7 µM (active)
same,Potency,[2],inactive
same,Potency,[8],inactive and 4.9 µM (active)
CC(N)=O,Potency,[9],inactive
same,Potency,[2],inactive
same,Potency,[5],inactive
same,Potency,[10],inactive
same,Potency,[8],inactive
Nc1cc(Cl)c(-c2cc(Cl)c(N)cc2Cl)cc1Cl,Potency,[9],inactive
same,Potency,[3],13.7 µM (active) and 27.3 µM (active)
same,Potency,[4],inactive
same,Potency,[7],inactive
same,Potency,[8],38.9 µM (active)
COc1ccc(CCN2CCC(Nc3nc4ccccc4n3Cc3ccc(F)cc3)CC2)cc1,Potency,[1],17.6 µM (active) and 29.8 µM (active)
same,Potency,[2],17.6 µM (active) and 29.8 µM (active)
same,Potency,[3],17.6 µM (active) and 26.6 µM (active)
same,Potency,[4],inactive
same,Potency,[5],19.8 µM (active) and 29.8 µM (active)
same,Potency,[7],inactive
same,Potency,[8],12.6 µM (active)
CC(=O)C1=C(C)[C@@H]2C[C@@]3(C1)[C@H](C)CC[C@H]3C2(C)C,Potency,[1],inactive
same,Potency,[2],inactive
same,Potency,[3],inactive
same,Potency,[4],40.3 µM (active) and 27.3 µM (active)
same,Potency,[5],inactive
same,Potency,[10],inactive
same,Potency,[8],inactive
Nc1nc(=S)c2[nH]cnc2[nH]1,Potency,[2],11.9 µM (active) and 4.86 µM (active)
same,Potency,[3],5.96 µM (active) and 1.93 µM (active) and 2.37 µM (active)
same,Potency,[4],inactive
same,Potency,[5],inactive
same,Potency,[10],inactive
CC(C)(C)c1ccccc1,Potency,[2],inactive
same,Potency,[3],inactive
same,Potency,[5],inactive
same,Potency,[6],inactive
same,Potency,[7],inactive
same,Potency,[10],inactive
same,Potency,[8],inactive
Cc1c(O)cccc1C(=O)N[C@@H](CSc1ccccc1)[C@H](O)CN1C[C@H]2CCCC[C@H]2C[C@H]1C(=O)NC(C)(C)C,Potency,[1],26.6 µM (active) and 23.7 µM (active)
same,Potency,[2],26.6 µM (active) and 11.9 µM (active)
same,Potency,[3],59.5 µM (active) and 26.6 µM (active)
same,Potency,[5],9.43 µM (active)
same,Potency,[7],inactive
same,Potency,[8],12 µM (active) and inactive
CCCCCC(=O)O[C@]1(C(C)=O)CC[C@H]2[C@@H]3CCC4=CC(=O)CC[C@]4(C)[C@H]3CC[C@@]21C,Potency,[2],48.2 µM (active)
same,Potency,[3],inactive
same,Potency,[4],inactive
same,Potency,[5],54.1 µM (active)
same,Potency,[6],inactive
same,Potency,[7],inactive
same,Potency,[8],38.6 µM (active)
c1ccc2c(c1)-c1cccc3c1c-2cc1ccccc13,Potency,[1],inactive
same,Potency,[2],inactive
same,Potency,[3],inactive
same,Potency,[4],21.2 µM (active) and 17.2 µM (active)
same,Potency,[5],inactive
same,Potency,[8],33.9 µM (active)
CCCNC(C)C(=O)Nc1ccccc1C (centres undefined),Potency,[1],inactive
same,Potency,[2],inactive
same,Potency,[3],inactive
same,Potency,[5],inactive
same,Potency,[8],inactive
CCCCCCCCCCCCc1ccccc1O,Potency,[3],30.6 µM (active)
same,Potency,[4],4.79 µM (active) and 4.33 µM (active)
same,Potency,[5],inactive and 48.6 µM (active)
same,Potency,[8],19.5 µM (active)
NC(Cc1ccc(Cl)cc1)C(=O)O (centres undefined),"activity change, negative = cytotoxicity",[2],6.69% [at 0.349 µM] (inactive)
same,"activity, negative = inhibition",[3],-14.1% [at 0.349 µM] (inactive)
same,"viability change, negative = cytotoxic",[5],-10% [at 0.349 µM] (inactive)
same,"activity, negative = inhibition",[6],0.39% [at 0.349 µM] (inactive)
same,activation,[7],0.108% [at 0.349 µM] (inactive)
same,activation,[10],-0.308% [at 0.349 µM] (inactive)
same,"activity change, negative = cytotoxicity",[8],0.588% [at 0.29 µM] (inactive)
